Assay results reported in PMC5540273 (PLoS ONE, 2017).
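Note: kd values determined as follow-up on hits from a single-replicate KINOMEscan panel screen.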

The compounds below were run on T1, TRKC.
T1 construct: gene NTRK3
`COC(=O)c1cccc(NC(=O)NC2CCN(c3ccnc(Nc4ccc(OC)cc4)n3)C2)c1` (centres unmarked) [GSK1379746] gave a Kd of 1000 nM.
For `COC(=O)c1cccc(NC(=O)NC2CCN(c3ccnc(Nc4ccc(F)cc4)n3)C2)c1` (centres unmarked) [GSK1379725], the Kd was 340 nM.
`CC(=O)c1cccc(NC(=O)NC2CCN(c3ccnc(Nc4ccc(F)cc4)n3)C2)c1` (centres unmarked) [GSK1379710] showed a Kd of 94 nM.

These compounds were tested on T2, VPS34.
T2 construct: gene PIK3C3
For `Cc1ccccc1Cn1ccn2c(=O)cc(N3CCOCC3)nc12` [GSK2269905], the Kd was 180 nM.
In the case of `O=c1cc(N2CCOCC2)nc2n(Cc3cccc(Cl)c3Cl)c3ccccc3n12` [GSK2299009], the Kd is reported as 470 nM.
`O=c1cc(N2CCOCC2)nc2n(Cc3ccccc3F)ccn12` [GSK2297428] showed a Kd of 68 nM.
`O=C1NC(=O)C(c2ccc(Cl)cc2)=C1Nc1cccc(Cl)c1` [SB-317651] was tested, and the Kd was 300 nM.
In the case of `Cc1c(Cn2c3ccccc3n3c(=O)cc(N4CCOCC4)nc23)cccc1C(F)(F)F` [GSK2306394], the Kd is reported as > 10000 nM.
